Data: PubChem BioAssay (NCATS)
Where “and” joins values, the source holds several entries; their conditions need not be identical. Equal values may be shown once. Results filed as inconclusive are left out. Calls of active or inactive are those of the source. Unless noted, calls come from the whole dose curve; as a rule, active = well fitted curve in either direction with a large enough effect (not every such curve was filed as active); inconclusive = small, poorly fitted or top-dose-only effect, or another doubt; inactive = flat fitted curve, though single readings scatter.

How the values were obtained:
[1] = target: Lysosomal acid glucosylceramidase (Homo sapiens) (UniProt P04062); assay: Glucocerebrosidase-p2 (AID 348; in the data active = potency below about 10 µM; note: potency is the fitted concentration of half-maximal effect); conditions: purified GBA, blue fluorogenic substrate, 40 min
Sequence of Lysosomal acid glucosylceramidase (Homo sapiens) (P04062 whole entry, looked up): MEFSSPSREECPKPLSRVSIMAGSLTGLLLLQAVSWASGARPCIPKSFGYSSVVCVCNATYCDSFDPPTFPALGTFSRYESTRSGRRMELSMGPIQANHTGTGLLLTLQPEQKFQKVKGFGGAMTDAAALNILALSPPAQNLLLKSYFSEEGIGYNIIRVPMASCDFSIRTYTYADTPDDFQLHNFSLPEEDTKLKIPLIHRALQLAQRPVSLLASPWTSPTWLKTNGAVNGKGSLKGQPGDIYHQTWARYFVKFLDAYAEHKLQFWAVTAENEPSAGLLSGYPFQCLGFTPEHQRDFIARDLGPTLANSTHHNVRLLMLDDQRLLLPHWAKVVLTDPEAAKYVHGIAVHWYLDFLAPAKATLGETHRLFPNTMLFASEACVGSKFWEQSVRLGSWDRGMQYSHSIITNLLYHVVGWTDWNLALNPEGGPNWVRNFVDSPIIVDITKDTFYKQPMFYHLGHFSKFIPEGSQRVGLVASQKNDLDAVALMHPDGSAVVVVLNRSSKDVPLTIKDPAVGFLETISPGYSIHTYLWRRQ
Method in brief: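 Normal human glucocerebrosidase (0.2 nM) with blue fluorogenic substrate (80 uM final) in citrate/phosphate pH 5.9 with 10mM sodium taurocholate, 0.01% tween-20; 40 min RT, NaOH/glycine stop; fluorescence Ex 365/Em 440; AC50 from a titration from 0.6 nM upwards.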

[2] = AP1 Signaling Pathway (AID 357); conditions: ME-180 AP-1-bla reporter, EGF-induced, beta-lactamase ratio, 5 h; at 7.69 µM (top of the series) unless noted;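 note: ME-180 reporter cells stimulated with EGF at its EC50 level; % is set by controls: 0 for no effect and ±100 for the full control effect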
Method in brief: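 Cells are seeded overnight, exposed to compound titrations and an EC50 level of EGF for 5 hours at 37 °C, then loaded with CCF4 dye for 2.5 hours. Beta-lactamase activity under the AP-1 element is read as a blue/green ratio.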

[3] = target: Cytochrome P450 1A2 (Homo sapiens) (UniProt P05177); assay: p450-cyp1a2 (AID 410; calls by dose curve; note: potency is the fitted concentration of half-maximal effect;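 for activity change, negative = inhibition: -100% = full effect of reference inhibitor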); conditions: recombinant CYP1A2, luciferin-ME demethylation, luminescence; series mostly up to 11.4 µM
Sequence of Cytochrome P450 1A2 (Homo sapiens) (P05177 whole entry, looked up): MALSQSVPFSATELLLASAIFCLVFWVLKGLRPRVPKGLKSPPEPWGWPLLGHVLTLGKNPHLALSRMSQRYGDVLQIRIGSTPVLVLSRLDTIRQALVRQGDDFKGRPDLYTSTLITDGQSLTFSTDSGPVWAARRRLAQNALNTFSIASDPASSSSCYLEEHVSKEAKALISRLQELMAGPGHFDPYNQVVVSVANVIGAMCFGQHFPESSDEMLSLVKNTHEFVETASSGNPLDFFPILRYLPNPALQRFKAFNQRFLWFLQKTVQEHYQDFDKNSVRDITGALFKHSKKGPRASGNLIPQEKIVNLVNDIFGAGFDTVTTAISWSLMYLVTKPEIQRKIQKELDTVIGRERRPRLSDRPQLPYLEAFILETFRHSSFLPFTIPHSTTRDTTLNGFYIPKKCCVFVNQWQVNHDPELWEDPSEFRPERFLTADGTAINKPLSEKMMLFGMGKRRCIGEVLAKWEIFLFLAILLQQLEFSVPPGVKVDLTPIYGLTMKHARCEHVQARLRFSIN
Method in brief: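 20nM CYP1A2, 100uM Luciferin-ME (=Km), 100mM KPO4; cpd 10 min RT; +NADPH regen, 60 min RT; stop/detect 20 min; luminescence. Normalized to furafylline 57 uM = full inhibition.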

[4] = NFAT Signaling Pathway (AID 444); conditions: Jurkat NFAT-bla M1, carbachol, beta-lactamase ratio, 5 h; at 7.69 µM (top of the series) unless noted;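 note: carbachol stimulus at about its EC50 of 1 µM final; % is set by controls: 0 for no effect and ±100 for the full control effect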
Method in brief: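 Jurkat cells carrying an NFAT-driven β-lactamase reporter and co-transfected muscarinic M1 receptor were treated with compound plus carbachol (1 uM final, an EC50 level) for 5 h at 37 °C. CCF4 loading followed for 1 h at RT; 460/530 nm ratio gave %activity.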

[5] = Stat Signaling Pathway (AID 446); conditions: ME-180 SIE beta-lactamase reporter, IL-6 stimulated, 5 h; at 7.69 µM (top of the series) unless noted;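 note: ME-180 cervical cancer cells given 40 pM IL-6 alongside compound; SIE-controlled beta-lactamase reporter measured as 460/530 nm FRET emission ratio; % is set by controls: 0 for no effect and ±100 for the full control effect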
Method in brief: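 Emission at 460 and 530 nm (excitation 405 nm) reports SIE-controlled beta-lactamase in ME-180 cells. Cells received compound with 40 pM IL-6 for 5 hrs at 37 C; data scaled between 300 pM IL-6 and 125 nM JAK-inhibitor controls.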

[6] = target: Glucocorticoid receptor (Homo sapiens) (UniProt P04150); assay: GR-GFP Redistribution (AID 450;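 active = compounds whose dose series gives a full or clear partial fitted curve of increased nuclear translocation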; note: potency is the fitted concentration of half-maximal effect); conditions: U2OS GR-GFP nuclear translocation, laser cytometry, 2 h
Sequence of Glucocorticoid receptor (Homo sapiens) (P04150 whole entry, looked up, the tested form may be a part): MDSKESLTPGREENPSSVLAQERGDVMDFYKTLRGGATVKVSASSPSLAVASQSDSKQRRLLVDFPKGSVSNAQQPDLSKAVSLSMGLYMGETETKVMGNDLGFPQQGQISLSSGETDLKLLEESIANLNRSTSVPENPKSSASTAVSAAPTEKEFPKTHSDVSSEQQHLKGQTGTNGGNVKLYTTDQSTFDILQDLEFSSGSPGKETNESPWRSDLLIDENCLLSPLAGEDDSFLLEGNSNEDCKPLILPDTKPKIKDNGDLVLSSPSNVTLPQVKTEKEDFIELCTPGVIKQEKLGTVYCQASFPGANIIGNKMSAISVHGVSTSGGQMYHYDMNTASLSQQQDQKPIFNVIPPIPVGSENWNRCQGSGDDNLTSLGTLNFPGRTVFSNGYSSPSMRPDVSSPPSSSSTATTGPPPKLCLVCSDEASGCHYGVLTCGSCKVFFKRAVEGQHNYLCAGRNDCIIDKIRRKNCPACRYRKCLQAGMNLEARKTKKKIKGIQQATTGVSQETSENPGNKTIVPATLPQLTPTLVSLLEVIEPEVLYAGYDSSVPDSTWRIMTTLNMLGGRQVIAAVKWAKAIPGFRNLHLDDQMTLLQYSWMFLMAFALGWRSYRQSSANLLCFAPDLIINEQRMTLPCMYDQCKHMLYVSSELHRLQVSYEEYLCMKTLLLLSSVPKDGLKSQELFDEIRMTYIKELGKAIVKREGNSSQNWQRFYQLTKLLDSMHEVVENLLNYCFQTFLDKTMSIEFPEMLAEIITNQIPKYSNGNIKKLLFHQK

[7] = target: Mitogen-activated protein kinase 10 (Mus musculus) (UniProt Q61831); assay: JNK3 AlphaScreen Assay (AID 530); conditions: JNK3 lysate, c-Jun phosphorylation; series mostly up to 57.1 µM;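 note: kinase came from lysate of stimulated human HepG2 cells; signal reports phosphorylation of biotinylated GST-cJun 1-79 at Ser73 with 10 µM ATP; % is set by controls: 0 for no effect and ±100 for the full control effect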
Method in brief: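 Biotinylated GST-cJun(1-79) served as substrate for JNK3 in HepG2 lysates stimulated with IL-1beta and TNF-alpha. ATP was 10 uM final, pH 7.6. Ser73 phosphorylation was quantified by AlphaScreen (680 nm excitation).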

[8] = target: 3',5'-cyclic-AMP phosphodiesterase 4B (Homo sapiens) (UniProt Q07343); assay: qHTS Assay for Inhibitors of PDE-IV (AID 607; active = well fitted activation curve with a large enough effect in the main read-out, with a control signal flat, not every such curve was filed as active; note: % of control where 0% means no effect); conditions: HEK293 ACTOne CNG channel cells, membrane potential fluorescence; series mostly up to 22.9 µM
Sequence of 3',5'-cyclic-AMP phosphodiesterase 4B (Homo sapiens) (Q07343 whole entry, looked up): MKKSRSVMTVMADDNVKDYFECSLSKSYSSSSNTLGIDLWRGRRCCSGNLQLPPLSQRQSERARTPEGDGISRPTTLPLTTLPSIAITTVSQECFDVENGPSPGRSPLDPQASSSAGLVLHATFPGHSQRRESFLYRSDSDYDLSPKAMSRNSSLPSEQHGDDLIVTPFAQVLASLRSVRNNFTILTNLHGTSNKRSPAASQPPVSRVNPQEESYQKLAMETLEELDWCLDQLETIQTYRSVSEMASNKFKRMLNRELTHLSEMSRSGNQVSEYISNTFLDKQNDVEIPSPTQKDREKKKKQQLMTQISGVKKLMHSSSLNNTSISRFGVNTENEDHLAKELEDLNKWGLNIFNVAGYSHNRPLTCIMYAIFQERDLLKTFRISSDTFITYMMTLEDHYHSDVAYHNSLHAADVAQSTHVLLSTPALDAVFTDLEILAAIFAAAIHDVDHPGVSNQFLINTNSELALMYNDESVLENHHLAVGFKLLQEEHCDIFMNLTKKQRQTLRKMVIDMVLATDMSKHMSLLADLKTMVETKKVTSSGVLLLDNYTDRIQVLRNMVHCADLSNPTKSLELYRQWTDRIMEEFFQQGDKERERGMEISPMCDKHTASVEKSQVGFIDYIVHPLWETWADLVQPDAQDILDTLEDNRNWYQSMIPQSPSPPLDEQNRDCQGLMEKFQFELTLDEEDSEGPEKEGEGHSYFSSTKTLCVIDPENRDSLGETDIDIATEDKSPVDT
Method in brief: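 The readout is membrane depolarisation from a cAMP-sensing CNG channel, detected with a potential dye at ex 535/em 590. Cells were HEK293-derived (endogenous PDE-IV) at 1000 cells/well, titrated up to 22.9 uM final.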

[9] = qHTS Assay for Identification of Small Molecule Agonists for Hypoxia Response Element Signaling Pathway (AID 914; active = well fitted activation curve with a large enough effect in the signal ratio, with a control signal flat, not every such curve was filed as active; the % refers to the signal ratio; note: % of control where 0% means no effect); conditions: ME-180 (cervical carcinoma) HRE-bla reporter, beta-lactamase ratio, CoCl2, 17 h; hits give high values
Method in brief: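 Compounds in a titration series were added to ME-180 reporter cells alongside an EC50 level of CoCl2. After 17 hours, beta-lactamase activity was read as the 460nm/530nm emission ratio of CCF4, giving AC50 values.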

[10] = target: Glucocorticoid receptor (Homo sapiens) (UniProt P04150); assay: GR-EFC Redistribution (AID 451; calls by dose curve; note: potency is the fitted concentration of half-maximal effect); conditions: CHO-K1 GR-EFC translocation, beta-gal luminescence, 2 h
Method in brief: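 CHO-K1 cells stably expressing nuclear-localized β-gal enzyme acceptor and GR fused C-terminally to the enzyme donor fragment; ligand-driven nuclear translocation restores β-gal by complementation. Compounds titrated up to 46 uM final, 2 h at 37 °C; luminescence read.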

[11] = target: Cytochrome P450 2C9 (Homo sapiens) (UniProt P11712); assay: qHTS Assay for Inhibitors and Substrates of Cytochrome P450 2C9 (AID 883; active = well fitted inhibition curve with a large enough effect; note: potency is the fitted concentration of half-maximal effect; nearly all actives have a fitted effect of over 60% in size); conditions: recombinant CYP2C9, luciferin-H luminescence, 60 min; series mostly up to 57.1 µM
Sequence of Cytochrome P450 2C9 (Homo sapiens) (P11712 whole entry, looked up): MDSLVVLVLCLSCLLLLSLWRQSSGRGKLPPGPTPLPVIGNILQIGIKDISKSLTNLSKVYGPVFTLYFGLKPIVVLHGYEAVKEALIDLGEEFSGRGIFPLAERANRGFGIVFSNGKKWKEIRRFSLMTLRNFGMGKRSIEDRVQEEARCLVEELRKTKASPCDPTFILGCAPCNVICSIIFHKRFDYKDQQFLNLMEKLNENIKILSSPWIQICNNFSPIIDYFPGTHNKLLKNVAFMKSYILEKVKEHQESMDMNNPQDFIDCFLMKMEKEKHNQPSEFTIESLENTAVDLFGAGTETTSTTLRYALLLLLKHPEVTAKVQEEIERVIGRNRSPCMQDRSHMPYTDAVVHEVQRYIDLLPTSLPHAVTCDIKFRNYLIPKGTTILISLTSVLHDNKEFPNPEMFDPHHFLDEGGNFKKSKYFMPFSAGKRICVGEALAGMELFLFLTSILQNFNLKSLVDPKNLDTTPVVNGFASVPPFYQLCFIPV
Method in brief: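 A luminogenic readout tracked human CYP2C9 (10nM) converting deoxyluciferin (100uM, at KM) in 25mM KPO4 during 60 min at 37C with regenerated NADPH. Values normalized to 57uM sulphaphenazole as complete inhibition.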

[12] = target: Cytochrome P450 2D6 (Homo sapiens) (UniProt P10635); assay: qHTS Assay for Inhibitors and Substrates of Cytochrome P450 2D6 (AID 891; active = well fitted inhibition curve with a large enough effect; note: potency is the fitted concentration of half-maximal effect; nearly all actives have a fitted effect of over 60% in size); conditions: recombinant CYP2D6, luciferin-ME EGE luminescence; series mostly up to 11.4 µM
Sequence of Cytochrome P450 2D6 (Homo sapiens) (P10635 whole entry, looked up): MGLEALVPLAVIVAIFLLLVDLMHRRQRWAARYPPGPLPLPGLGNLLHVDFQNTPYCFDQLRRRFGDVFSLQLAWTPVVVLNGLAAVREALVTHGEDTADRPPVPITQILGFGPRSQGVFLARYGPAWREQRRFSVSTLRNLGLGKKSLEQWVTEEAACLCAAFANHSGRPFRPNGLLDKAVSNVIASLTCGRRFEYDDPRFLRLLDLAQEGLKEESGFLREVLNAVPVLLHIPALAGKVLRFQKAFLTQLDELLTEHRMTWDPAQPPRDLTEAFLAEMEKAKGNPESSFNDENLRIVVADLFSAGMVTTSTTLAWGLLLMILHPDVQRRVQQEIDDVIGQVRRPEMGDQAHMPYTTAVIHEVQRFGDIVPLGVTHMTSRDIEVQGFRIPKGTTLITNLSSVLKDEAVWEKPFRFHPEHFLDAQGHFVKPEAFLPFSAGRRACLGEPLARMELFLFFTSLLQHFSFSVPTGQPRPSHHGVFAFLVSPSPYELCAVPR
Method in brief: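 Luminescent read-out of luciferin formed by 5 nM human CYP2D6 demethylating 30 uM Luciferin-ME EGE (Km level) over 60 min at room temperature after NADPH regeneration addition. Data normalized to full inhibition by 1.43 uM quinidine.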

O=[As](O)(O)c1ccc(N=Nc2ccc(O)cc2)cc1
inactive: Potency [1] > 11.4 µM | activity change, negative = inhibition [2] 3.33% | Potency [3] | activity change, negative = inhibition [4] 9.82% | activity, negative = inhibition [5] 3.63% | Potency [6] > 46 µM | activity change, negative = inhibition [7] -2.48% [at 11.4 µM] | outcome [8] | activation [9] 5.33%

CC(=O)O/C(=C1/C[C@H]2[C@@H]3CC=C4C[C@@H](OC(C)=O)CC[C@]4(C)[C@@H]3CC[C@]2(C)C1=O)C(F)(F)F
inactive: Potency [1] > 11.4 µM | activity change, negative = inhibition [2] -23.8% | activity, negative = inhibition [5] -16.9% | Potency [6] > 46 µM | Potency [10] > 9.22 µM | activity change, negative = inhibition [7] -0.565% [at 11.4 µM] | outcome [8]
active: Potency [3] 5.01 µM

CC(C)CCC1(CCN)C(=O)NC(=O)NC1=O
inactive: Potency [1] > 11.4 µM | activity change, negative = inhibition [2] 5.02% | Potency [3] | activity change, negative = inhibition [4] 4.97% | Potency [6] > 46 µM | Potency [10] > 9.22 µM | activity change, negative = inhibition [7] -0.876% [at 11.4 µM] | outcome [8]

C[C@@H](Cc1ccc(Cl)cc1Cl)NO
inactive: Potency [1] > 11.4 µM | activity change, negative = inhibition [2] 3.86% | activity change, negative = inhibition [4] -11.6% | Potency [6] > 46 µM | Potency [10] > 9.22 µM | activity change, negative = inhibition [7] 2.58% [at 11.4 µM] | outcome [8]
active: Potency [3] 0.251 µM

C[C@]12CC[C@@H]3[C@H](CCC4=CC(=O)CC[C@]43C)[C@]1(O)CC[C@@]2(O)C(=O)CO
inactive: Potency [1] > 11.4 µM | activity change, negative = inhibition [2] -0.316% | activity change, negative = inhibition [3] 4.8% [at 2.29 µM] | activity change, negative = inhibition [4] 5.17% | Potency [10] > 9.22 µM | activity change, negative = inhibition [7] 4.11% [at 11.4 µM] | outcome [8] | activation [9] 7.15%
active: Potency [6] 0.822 µM

COc1cc2c3cc1Oc1c(O)c(OC)cc4c1[C@@H](Cc1ccc(cc1)Oc1cc(ccc1O)C[C@H]3N(C)CC2)N(C)CC4
inactive: Potency [1] > 11.4 µM | activity change, negative = inhibition [2] 5.28% | Potency [3] | activity change, negative = inhibition [4] -11.5% | Potency [6] > 46 µM | Potency [10] > 9.22 µM | activity change, negative = inhibition [7] 4.78% [at 11.4 µM] | outcome [8]

Cc1nc2ccccc2cc1C[N+]12CN3CN(CN(C3)C1)C2
inactive: Potency [1] > 11.4 µM | activity change, negative = inhibition [2] -8.29% | activity change, negative = inhibition [4] 6.19% | Potency [6] > 46 µM | activity change, negative = inhibition [7] 0.875% [at 11.4 µM] | outcome [8] | activation [9] 9.32%
active: Potency [3] 0.631 µM

COc1cc2c(cc1OC)[C@@]13CCN4C=C5CCO[C@H]6CC(=O)N2[C@@H]1[C@@H]6[C@H]5C[C@H]43
inactive: Potency [1] > 11.4 µM | activity change, negative = inhibition [2] 4.45% | activity change, negative = inhibition [4] 16.4% | activity, negative = inhibition [5] 2.38% | activity change, negative = inhibition [7] 3.62% [at 11.4 µM] | outcome [8] | activation [9] -4.7%
active: Potency [3] 5.01 µM

NCCP(=O)(O)O
inactive: Potency [1] > 11.4 µM | activity change, negative = inhibition [2] 3.81% | Potency [3] | activity change, negative = inhibition [4] 9.11% | Potency [6] > 46 µM | Potency [10] > 9.22 µM | outcome [8] | activation [9] 0.635%

N=C(N)SCc1ccc(Cl)c2ccccc12 (tested in a mixture with another compound)
active: Potency [3] 251 nM and 158 nM | Potency [11] 3.98 µM | Potency [12] 3.16 µM
inactive: Potency [1] > 11.4 µM | activity change, negative = inhibition [2] 6.29% and 5.72% | activity change, negative = inhibition [4] -1.16% | activity, negative = inhibition [5] -8.84% and -10.7% | activity change, negative = inhibition [7] 3.26% [at 11.4 µM] and 4.92% [at 11.4 µM] | outcome [8]

CC(C)C(=O)CP(=O)(O)O
inactive: Potency [1] > 11.4 µM | activity change, negative = inhibition [2] 10.1% | Potency [3] | activity change, negative = inhibition [4] 7.02% | Potency [6] > 46 µM | Potency [10] > 9.22 µM | activity change, negative = inhibition [7] 3.33% [at 11.4 µM] | outcome [8]

Cn1c(=O)c2[nH]cnc2n(C)c1=O.[CH2-][C@H](Cc1cccc2cc(C(=O)O)c(=O)oc12)OC.[Hg].[OH-]
inactive: activity change, negative = inhibition [2] -5.03% | Potency [3] | activity change, negative = inhibition [4] 6.5% | activity, negative = inhibition [5] 14% | activity change, negative = inhibition [7] -0.539% [at 11.4 µM] | outcome [8]
active: Potency [1] 4.43 µM

O=C(O)[C@H](Cc1cnc[nH]1)N1C(=O)c2ccccc2C1=O
inactive: Potency [1] > 11.4 µM | activity change, negative = inhibition [2] -8.47% | activity change, negative = inhibition [4] 7.47% | activity, negative = inhibition [5] 4.43% | Potency [6] > 46 µM | Potency [10] > 9.22 µM | activity change, negative = inhibition [7] 41.7% [at 11.4 µM] | outcome [8]

O=S(=O)(NCCO)c1cc[c]([Sb](=[O])([OH])[OH])cc1
inactive: Potency [1] > 11.4 µM | activity change, negative = inhibition [2] -1.39% | activity change, negative = inhibition [4] 16.2% | activity, negative = inhibition [5] 6.67% | Potency [6] > 46 µM | Potency [10] > 9.22 µM | activity change, negative = inhibition [7] 1.82% [at 11.4 µM] | outcome [8]
